According to PubChem BioAssay (EPA / NIEHS):
The source holds several records for some structures; these can differ, active in one and inactive in another. Activity calls are given as the source filed them. How the source made its calls: active means hit-call score of the fitted dose curve at least 0.9, where 1 is the maximum; inactive means score below 0.9.

Legend:
Conditions in all cases: mRNA level, 48 h; actives raise or lower the signal
[1] = read-out: Cytochrome P450 (CYP1A2), CYP1A2 (gene 1544); experiment: LTEA_HepaRG_CYP1A2: Life Technologies and Expression Analysis (LTEA) Assay for Cytochrome P450 (CYP1A2) using HepaRG (AID 2283479)
Procedure, shortened: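 HepaRG, 48 h exposure, top 100 uM, half-log 8-pt, 0.5% DMSO vehicle, duplicates. Readout: TaqMan qRT-PCR of CYP1A2 mRNA, housekeeping-normalized (ACTB/GAPDH/POLR2A). Gain/loss fit relative to DMSO baseline.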

[2] = read-out: cysteine-aspartic acid protease (CASP8), CASP8 (gene 841); experiment: LTEA_HepaRG_CASP8: Life Technologies and Expression Analysis (LTEA) Assay for cysteine-aspartic acid protease (CASP8) using HepaRG (AID 2283480)
Procedure, shortened: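 Differentiated HepaRG cells in serum-free induction medium, 48 h exposure, eight-point half-log series from 100 uM in 0.5% DMSO, duplicates. CASP8 mRNA by qRT-PCR, normalized to ACTB, GAPDH, POLR2A; bidirectional fit versus DMSO.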

[3] = read-out: Cytochrome P450 (CYP2B6), CYP2B6 (gene 1555); experiment: LTEA_HepaRG_CYP2B6: Life Technologies and Expression Analysis (LTEA) Assay for Cytochrome P450 (CYP2B6) using HepaRG (AID 2283481)
Procedure, shortened: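 Read-out is CYP2B6 mRNA by TaqMan qRT-PCR, normalized to three housekeeping genes and fitted bidirectionally against 0.5% DMSO baseline. Human HepaRG cells received test chemicals for 48 h, top concentration 100 uM, half-log dilutions.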

[4] = read-out: Cytochrome P450 2C19 (Homo sapiens) (UniProt P33261); experiment: LTEA_HepaRG_CYP2C19: Life Technologies and Expression Analysis (LTEA) Assay for CYP2C19 using HepaRG (AID 2283482)
Procedure, shortened: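 HepaRG, 48 h chemical exposure, 8-pt half-log series from 100 uM in 0.5% DMSO, duplicates. Readout: CYP2C19 mRNA by TaqMan qRT-PCR, housekeeping-normalized. Bidirectional fit vs DMSO baseline; phenobarbital 1mM as induction control.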

CYP2C8 (gene 1558) = experiment: LTEA_HepaRG_CYP2C8: Life Technologies and Expression Analysis (LTEA) Assay for CYP2C8 using HepaRG (AID 2283483)
Procedure, shortened: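 Differentiated HepaRG cells in serum-free induction medium exposed 48 h in duplicate to 8 half-log concentrations from 100 uM in 0.5% DMSO. CYP2C8 mRNA by qRT-PCR normalized to ACTB, GAPDH, POLR2A; bidirectional fit versus DMSO.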

CYP2C9 (gene 1559) = experiment: LTEA_HepaRG_CYP2C9: Life Technologies and Expression Analysis (LTEA) Assay for CYP2C9 using HepaRG (AID 2283484)
Procedure, shortened: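 Differentiated human HepaRG cells in serum-free induction medium were exposed 48 h to chemicals in 8-point half-log series from 100 uM (0.5% DMSO), in duplicate. CYP2C9 mRNA was measured by qRT-PCR, normalized to ACTB/GAPDH/POLR2A, with bidirectional fitting versus DMSO.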

CYP2E1 (gene 1571) = experiment: LTEA_HepaRG_CYP2E1: Life Technologies and Expression Analysis (LTEA) Assay for CYP2E1 using HepaRG (AID 2283485)
Procedure, shortened: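 Differentiated HepaRG cells were treated in duplicate for 48 h with chemicals in 0.5% DMSO, from 100 uM downward in half-log dilutions. RNA was then analysed by qRT-PCR for CYP2E1 induction or loss.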

CYP4A11 (gene 1579) = experiment: LTEA_HepaRG_CYP4A11: Life Technologies and Expression Analysis (LTEA) Assay for CYP4A11 using HepaRG (AID 2283486)
Procedure, shortened: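 CYP4A11 transcript levels were quantified by TaqMan qRT-PCR after HepaRG human liver cells were treated for 48 hours with test chemicals (top 100 uM, half-log dilutions, 0.5% DMSO). Gain or loss of signal was fitted relative to DMSO.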

[5] = read-out: Cytochrome P450 3A4 (Homo sapiens) (UniProt P08684); experiment: LTEA_HepaRG_CYP3A4: Life Technologies and Expression Analysis (LTEA) Assay for CYP3A4 using HepaRG (AID 2283487)
Procedure, shortened: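 In a human hepatic line (HepaRG), duplicate wells were treated 48 h with up to 100 uM chemical in half-log dilutions. Endpoint: CYP3A4 mRNA induction or loss relative to 0.5% DMSO vehicle, by qRT-PCR.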

[6] = read-out: DNA damage-inducible transcript 3 (DDIT3), DDIT3 (gene 1649); experiment: LTEA_HepaRG_DDIT3: Life Technologies and Expression Analysis (LTEA) Assay for DNA damage-inducible transcript 3 (DDIT3) using HepaRG (AID 2283488)
Procedure, shortened: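 Changes in DDIT3 transcript, in either direction relative to 0.5% DMSO vehicle, were quantified by TaqMan qRT-PCR after 48 h chemical exposure of HepaRG cells at 8 concentrations, maximum 100 uM.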

[7] = read-out: Pro-epidermal growth factor (Homo sapiens) (UniProt P01133); experiment: LTEA_HepaRG_EGF: Life Technologies and Expression Analysis (LTEA) Assay for Epidermal growth factor (EGF) using HepaRG (AID 2283489)
Procedure, shortened: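 qRT-PCR readout of EGF transcript after 48 h chemical exposure of HepaRG cells; eight concentrations from 100 uM down in half-log steps, duplicate wells, 0.5% DMSO vehicle. Bidirectional curve fitting against DMSO baseline.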

[8] = read-out: Early growth response protein 1 (EGR1) transcription factor, EGR1 (gene 1958); experiment: LTEA_HepaRG_EGR1: Life Technologies and Expression Analysis (LTEA) Assay for Early growth response protein 1 (EGR1) transcription factor using HepaRG (AID 2283490)
Procedure, shortened: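 Differentiated HepaRG cells in serum-free induction medium exposed 48 hours, duplicate, to 8 half-log concentrations up to 100 uM in 0.5% DMSO. EGR1 mRNA measured by TaqMan qRT-PCR, normalized to ACTB, GAPDH, POLR2A; bidirectional fit versus DMSO.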

[9] = read-out: Ezrin (EZR), EZR (gene 7430); experiment: LTEA_HepaRG_EZR: Life Technologies and Expression Analysis (LTEA) Assay for Ezrin (EZR) using HepaRG (AID 2283491)
Procedure, shortened: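 Gain or loss of EZR mRNA is scored relative to 0.5% DMSO in human HepaRG cultures treated 48 h with test chemicals in duplicate, eight half-log concentrations from 100 uM.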

[10] = read-out: Cytochrome P450 3A7 (Homo sapiens) (UniProt P24462); experiment: LTEA_HepaRG_CYP3A7: Life Technologies and Expression Analysis (LTEA) Assay for CYP3A7 using HepaRG (AID 2283492)
Procedure, shortened: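 CYP3A7 transcript levels were read by TaqMan qRT-PCR on Fluidigm arrays after 48 h chemical exposure of human HepaRG cells, with housekeeping-gene normalisation. Eight half-log concentrations up to 100 uM in 0.5% DMSO were tested in duplicate.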

CYP3A5 (gene 1577) = experiment: LTEA_HepaRG_CYP3A5: Life Technologies and Expression Analysis (LTEA) Assay for CYP3A5 using HepaRG (AID 2283493)
Procedure, shortened: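 mRNA induction or loss of CYP3A5 assessed in HepaRG after 48 h dosing, 100 uM top concentration, duplicate wells; TaqMan qRT-PCR with ACTB, GAPDH, POLR2A normalization; 0.5% DMSO as negative control.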

[11] = read-out: Fatty Acid-Binding Protein 1 (FABP1), FABP1 (gene 2168); experiment: LTEA_HepaRG_FABP1: Life Technologies and Expression Analysis (LTEA) Assay for Fatty Acid-Binding Protein 1 (FABP1) using HepaRG (AID 2283494)
Procedure, shortened: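 Differentiated human HepaRG cells exposed 48 h in serum-free induction medium to eight half-log concentrations up to 100 uM (0.5% DMSO), duplicate. FABP1 mRNA by qRT-PCR, normalised to ACTB, GAPDH, POLR2A; bidirectional fitting against DMSO.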

[12] = read-out: Cytochrome P450 4A22 (Homo sapiens) (UniProt Q5TCH4); experiment: LTEA_HepaRG_CYP4A22: Life Technologies and Expression Analysis (LTEA) Assay for Cytochrome P450 4A22 (CYP4A22) using HepaRG (AID 2283495)
Procedure, shortened: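 HepaRG, 48 h post-plating -> serum-free induction medium; dosed 48 h, duplicate, 8 conc. (100 uM top, half-log), 0.5% DMSO. Readout: CYP4A22 mRNA by qRT-PCR, ACTB/GAPDH/POLR2A normalization; gain/loss fit relative to DMSO.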

[13] = read-out: Cytochrome P450 7A1 (Homo sapiens) (UniProt P22680); experiment: LTEA_HepaRG_CYP7A1: Life Technologies and Expression Analysis (LTEA) Assay for Cytochrome P450 7A1 (CYP7A1) using HepaRG (AID 2283496)
Procedure, shortened: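 Gene expression endpoint in human HepaRG liver cells treated for 48 h with test chemicals (up to 100 uM, 0.5% DMSO). Values come from bidirectional concentration-response fitting versus DMSO.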

[14] = read-out: Cytochrome P450 (CYP24A1), CYP24A1 (gene 1591); experiment: LTEA_HepaRG_CYP24A1: Life Technologies and Expression Analysis (LTEA) Assay for Cytochrome P450 (CYP24A1) using HepaRG (AID 2283478)
Procedure, shortened: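 qRT-PCR read-out: CYP24A1 transcript levels normalized to three housekeeping genes, bidirectional curve fits against 0.5% DMSO baseline. Human HepaRG cells treated 48 h with chemicals at eight concentrations from 100 uM in half-log steps.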

[15] = read-out: Glutathione S-Transferase (GSTA2), GSTA2 (gene 2939); experiment: LTEA_HepaRG_GSTA2: Life Technologies and Expression Analysis (LTEA) Assay for Glutathione S-Transferase (GSTA2) using HepaRG (AID 2283497)
Procedure, shortened: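 Differentiated human HepaRG cells were exposed in duplicate for 48 h in serum-free induction medium, 8 points from 100 uM top in half-log steps, 0.5% DMSO. GSTA2 mRNA was measured by TaqMan qRT-PCR, normalized to ACTB, GAPDH and POLR2A; bidirectional fit versus DMSO.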

Measured: AC50

Chain of Cytochrome P450 2C19 (Homo sapiens) (P33261 whole entry, looked up): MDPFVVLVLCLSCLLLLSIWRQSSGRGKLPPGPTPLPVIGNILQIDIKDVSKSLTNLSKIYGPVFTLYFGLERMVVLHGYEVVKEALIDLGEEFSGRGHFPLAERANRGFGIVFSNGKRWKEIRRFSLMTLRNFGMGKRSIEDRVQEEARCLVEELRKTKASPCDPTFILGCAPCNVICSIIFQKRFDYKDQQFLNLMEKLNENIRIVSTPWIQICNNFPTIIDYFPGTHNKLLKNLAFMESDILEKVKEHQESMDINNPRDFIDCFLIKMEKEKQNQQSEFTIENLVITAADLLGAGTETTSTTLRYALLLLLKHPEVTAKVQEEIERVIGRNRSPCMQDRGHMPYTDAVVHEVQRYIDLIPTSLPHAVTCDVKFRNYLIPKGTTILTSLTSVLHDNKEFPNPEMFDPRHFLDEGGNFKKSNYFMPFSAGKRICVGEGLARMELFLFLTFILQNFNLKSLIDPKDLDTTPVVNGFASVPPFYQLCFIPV
Chain of Cytochrome P450 3A7 (Homo sapiens) (P24462 whole entry, looked up): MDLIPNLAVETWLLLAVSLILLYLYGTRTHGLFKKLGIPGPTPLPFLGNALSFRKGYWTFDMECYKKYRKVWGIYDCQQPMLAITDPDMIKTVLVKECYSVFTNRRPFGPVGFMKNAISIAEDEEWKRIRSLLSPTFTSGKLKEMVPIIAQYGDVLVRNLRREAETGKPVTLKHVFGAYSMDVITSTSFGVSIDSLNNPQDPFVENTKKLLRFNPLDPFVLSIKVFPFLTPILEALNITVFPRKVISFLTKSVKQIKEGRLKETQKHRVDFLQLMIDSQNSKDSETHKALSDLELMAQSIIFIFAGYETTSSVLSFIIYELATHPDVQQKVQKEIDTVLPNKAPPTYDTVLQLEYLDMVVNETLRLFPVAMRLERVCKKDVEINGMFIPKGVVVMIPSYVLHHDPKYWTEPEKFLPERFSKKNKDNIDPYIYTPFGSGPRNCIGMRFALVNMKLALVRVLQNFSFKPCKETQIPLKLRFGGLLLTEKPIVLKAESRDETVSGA
Chain of Cytochrome P450 3A4 (Homo sapiens) (P08684 whole entry, looked up): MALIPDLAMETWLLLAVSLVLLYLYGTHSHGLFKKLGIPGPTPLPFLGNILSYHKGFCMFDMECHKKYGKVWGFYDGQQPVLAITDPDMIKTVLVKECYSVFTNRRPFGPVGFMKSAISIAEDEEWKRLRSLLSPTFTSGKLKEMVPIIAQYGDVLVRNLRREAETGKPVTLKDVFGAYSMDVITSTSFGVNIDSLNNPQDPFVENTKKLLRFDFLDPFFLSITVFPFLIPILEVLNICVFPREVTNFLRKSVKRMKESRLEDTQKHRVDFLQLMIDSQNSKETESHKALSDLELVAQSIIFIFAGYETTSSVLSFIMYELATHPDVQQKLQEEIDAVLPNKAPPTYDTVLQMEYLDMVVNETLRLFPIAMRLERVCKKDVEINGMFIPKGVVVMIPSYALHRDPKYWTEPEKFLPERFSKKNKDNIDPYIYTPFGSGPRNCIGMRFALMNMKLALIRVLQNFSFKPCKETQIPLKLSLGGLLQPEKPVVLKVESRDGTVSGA

COC(=O)CCCCC(=O)OC
not listed: [14] | [15]
inactive: all other assays above

N#C[C@@H]1CC(F)(F)CN1C(=O)CNC1CC2CCC(C1)N2c1ncccn1 (stereo partly specified)
active: [1] 64.4 µM | [3] 27.8 µM | [4] 69 µM | [5] 50 µM
not listed: [10] | [12] | [15]
inactive: all other assays above

Cc1cc(C)c(O)c(C)c1
active: [3] 3.65 µM | [4] 9.18 µM | CYP2C8 (gene 1558) 5.03 µM | CYP2C9 (gene 1559) 6.31 µM | CYP2E1 (gene 1571) 13.4 µM | [5] 13.7 µM
not listed: [6] | [10] | [15]
inactive: all other assays above

OCCC(F)(F)C(F)(F)C(F)(F)C(F)(F)C(F)(F)C(F)(F)F
not listed: [6] | [10] | [12] | [15]
inactive: all other assays above

O=C(O)Cc1cc(I)c(Oc2cc(I)c(O)c(I)c2)c(I)c1
inactive: [14] | [9]
active: [1] 0.0864 µM | [2] 56.7 µM | [3] 55.3 µM | [4] 62.7 µM | CYP2C8 (gene 1558) 61.5 µM | CYP2C9 (gene 1559) 53.8 µM | CYP2E1 (gene 1571) 6.65 µM | CYP4A11 (gene 1579) 53.2 µM | [5] 50.7 µM | [6] 51.9 µM | [7] 57.3 µM | [8] 51.6 µM | CYP3A5 (gene 1577) 26.7 µM | [11] 62 µM | [13] 48.2 µM | [15] 56.7 µM

O=[N+]([O-])c1ccc(O)cc1
inactive: [1] | [2] | [3] | [4] | CYP2C8 (gene 1558) | CYP2C9 (gene 1559) | CYP2E1 (gene 1571) | CYP4A11 (gene 1579) | [5] | [7] | [8] | [9] | [10] | CYP3A5 (gene 1577) | [11] | [13] | [15]
active: [3] 19.9 µM

CCCCCCCCCCCCN1CCCC1=O
not listed: [6] | [12] | [15]
inactive: all other assays above
